Laboratory results published in the supplement of paper PMC11732987, “Enantioselective OTUD7B fragment discovery through chemoproteomics screening and high-throughput optimisation” (Communications Chemistry, 2025).

Assays:
Experiment in all cases: log2 ratio of Biotin-Ahx-Ub-VS probe labelling (fragment/DMSO); higher = less target engagement (more negative = stronger competition), active = hit call of the paper (q ≤ 0.05, log2 ratio ≤ -1)
Conditions in all cases: compound concentration: 200 uM; treatment time: 3 h
[1] = biological target: USP9X (UniProt Q93008)
Procedure, shortened: (§1)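 Labelled DUBs from HEK293T lysate were NeutrAvidin-enriched, digested with LysC and trypsin, and run by diaPASEF LC-MS/MS. Before that, each 495 µg sample in Tris/CHAPS/IGEPAL buffer with protease inhibitors was treated in triplicate with fragment at 200 µM or vehicle for 3 h, then with Biotin-Ahx-Ub-VS at 0.5 µM final for 1 h. Values are average log2 ratios of fragment over vehicle by unpaired t-test, based on global-median-normalised Spectronaut label-free quantities from proteins with ≥2 unique peptides.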

[2] = biological target: UniProt O00487
Procedure, shortened: as §1

[3] = biological target: UniProt O00507
Procedure, shortened: as §1

[4] = biological target: UniProt P51784
Procedure, shortened: as §1

[5] = biological target: T1, UniProt Q5T2D3
T1 sequence (whole entry): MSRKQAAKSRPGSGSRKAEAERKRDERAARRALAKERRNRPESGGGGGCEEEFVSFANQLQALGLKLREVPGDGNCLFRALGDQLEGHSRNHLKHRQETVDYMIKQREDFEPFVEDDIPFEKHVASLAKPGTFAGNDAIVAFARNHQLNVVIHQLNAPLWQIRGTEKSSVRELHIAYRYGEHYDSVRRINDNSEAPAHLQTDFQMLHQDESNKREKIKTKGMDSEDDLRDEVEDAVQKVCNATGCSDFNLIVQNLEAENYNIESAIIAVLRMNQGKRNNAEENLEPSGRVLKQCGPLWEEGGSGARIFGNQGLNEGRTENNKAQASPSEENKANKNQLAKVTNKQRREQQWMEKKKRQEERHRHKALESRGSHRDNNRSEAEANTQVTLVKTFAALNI
Procedure, shortened: as §1

[6] = biological target: T2, UniProt Q8TE49
T2 sequence (whole entry): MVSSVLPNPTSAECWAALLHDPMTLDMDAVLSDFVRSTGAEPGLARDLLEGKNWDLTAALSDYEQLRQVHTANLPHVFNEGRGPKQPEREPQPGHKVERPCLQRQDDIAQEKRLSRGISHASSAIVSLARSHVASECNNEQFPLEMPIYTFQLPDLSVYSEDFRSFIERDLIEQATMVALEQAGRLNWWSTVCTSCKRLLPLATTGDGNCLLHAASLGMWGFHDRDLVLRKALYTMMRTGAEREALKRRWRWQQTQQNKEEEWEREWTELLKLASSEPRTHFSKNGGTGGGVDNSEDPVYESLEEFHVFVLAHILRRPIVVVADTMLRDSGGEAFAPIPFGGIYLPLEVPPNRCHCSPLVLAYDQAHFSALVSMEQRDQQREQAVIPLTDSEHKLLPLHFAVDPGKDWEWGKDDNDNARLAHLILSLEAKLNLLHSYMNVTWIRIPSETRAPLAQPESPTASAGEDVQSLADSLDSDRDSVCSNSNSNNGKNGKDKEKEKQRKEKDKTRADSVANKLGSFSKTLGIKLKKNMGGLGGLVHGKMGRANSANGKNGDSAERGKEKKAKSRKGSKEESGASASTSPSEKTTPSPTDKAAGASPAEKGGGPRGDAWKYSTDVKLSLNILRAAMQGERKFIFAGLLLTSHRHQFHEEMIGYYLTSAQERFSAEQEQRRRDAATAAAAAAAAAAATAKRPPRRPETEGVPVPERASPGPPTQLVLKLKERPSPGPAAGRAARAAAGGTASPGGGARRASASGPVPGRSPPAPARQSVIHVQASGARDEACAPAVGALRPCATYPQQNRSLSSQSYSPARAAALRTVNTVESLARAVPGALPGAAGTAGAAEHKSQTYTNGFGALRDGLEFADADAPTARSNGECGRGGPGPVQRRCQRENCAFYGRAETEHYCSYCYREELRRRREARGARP
Procedure, shortened: as §1

[7] = biological target: T3, UniProt Q9P2H5
T3 sequence (whole entry): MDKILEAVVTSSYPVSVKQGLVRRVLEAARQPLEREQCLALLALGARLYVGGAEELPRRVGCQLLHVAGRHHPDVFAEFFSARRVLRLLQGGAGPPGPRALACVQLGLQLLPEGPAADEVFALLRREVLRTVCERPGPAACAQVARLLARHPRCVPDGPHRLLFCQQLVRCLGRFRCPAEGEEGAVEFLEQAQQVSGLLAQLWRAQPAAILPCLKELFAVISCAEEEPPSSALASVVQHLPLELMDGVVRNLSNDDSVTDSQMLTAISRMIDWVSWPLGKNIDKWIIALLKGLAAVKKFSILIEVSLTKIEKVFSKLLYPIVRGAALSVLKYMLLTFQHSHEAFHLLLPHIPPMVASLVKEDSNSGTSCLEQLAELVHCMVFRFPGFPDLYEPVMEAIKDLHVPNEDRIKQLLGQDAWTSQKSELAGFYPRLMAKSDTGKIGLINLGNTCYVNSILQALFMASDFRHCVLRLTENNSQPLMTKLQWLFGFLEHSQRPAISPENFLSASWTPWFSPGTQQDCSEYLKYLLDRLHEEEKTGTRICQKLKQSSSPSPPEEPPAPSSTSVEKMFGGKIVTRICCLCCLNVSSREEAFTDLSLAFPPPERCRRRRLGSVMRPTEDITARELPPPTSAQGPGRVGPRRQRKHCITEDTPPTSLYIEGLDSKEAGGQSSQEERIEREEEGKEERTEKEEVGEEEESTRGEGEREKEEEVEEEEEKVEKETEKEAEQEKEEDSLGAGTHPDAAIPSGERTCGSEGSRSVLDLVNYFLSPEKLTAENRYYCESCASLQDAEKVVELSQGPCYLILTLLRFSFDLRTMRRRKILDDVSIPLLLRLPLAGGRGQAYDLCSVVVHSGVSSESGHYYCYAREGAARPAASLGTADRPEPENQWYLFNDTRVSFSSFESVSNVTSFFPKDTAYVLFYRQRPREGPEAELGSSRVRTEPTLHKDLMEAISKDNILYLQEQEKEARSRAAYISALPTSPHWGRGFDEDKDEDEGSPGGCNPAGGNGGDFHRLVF
Procedure, shortened: as §1

[8] = biological target: T4, UniProt Q9UGI0
T4 sequence (whole entry): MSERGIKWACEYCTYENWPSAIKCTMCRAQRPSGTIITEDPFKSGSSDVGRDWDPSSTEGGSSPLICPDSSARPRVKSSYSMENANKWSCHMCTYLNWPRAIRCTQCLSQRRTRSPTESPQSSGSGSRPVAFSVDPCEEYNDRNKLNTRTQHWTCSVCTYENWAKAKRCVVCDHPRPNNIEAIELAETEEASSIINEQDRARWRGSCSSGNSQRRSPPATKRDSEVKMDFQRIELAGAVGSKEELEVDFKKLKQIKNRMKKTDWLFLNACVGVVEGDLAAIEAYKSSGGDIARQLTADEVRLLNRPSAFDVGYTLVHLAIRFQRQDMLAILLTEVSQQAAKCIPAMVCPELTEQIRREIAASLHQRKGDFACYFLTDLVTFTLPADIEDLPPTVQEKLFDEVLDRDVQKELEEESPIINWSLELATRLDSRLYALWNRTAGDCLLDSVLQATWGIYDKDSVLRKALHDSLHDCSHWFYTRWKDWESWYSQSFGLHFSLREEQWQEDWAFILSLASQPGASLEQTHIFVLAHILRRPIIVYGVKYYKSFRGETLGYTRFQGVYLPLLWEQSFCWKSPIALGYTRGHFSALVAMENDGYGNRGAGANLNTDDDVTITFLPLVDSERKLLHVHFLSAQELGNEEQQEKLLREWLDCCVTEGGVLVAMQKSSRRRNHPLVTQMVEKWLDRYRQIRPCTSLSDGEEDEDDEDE
Procedure, shortened: as §1

[9] = biological target: T5, YOD1 (UniProt Q5VVQ6)
T5 sequence (whole entry): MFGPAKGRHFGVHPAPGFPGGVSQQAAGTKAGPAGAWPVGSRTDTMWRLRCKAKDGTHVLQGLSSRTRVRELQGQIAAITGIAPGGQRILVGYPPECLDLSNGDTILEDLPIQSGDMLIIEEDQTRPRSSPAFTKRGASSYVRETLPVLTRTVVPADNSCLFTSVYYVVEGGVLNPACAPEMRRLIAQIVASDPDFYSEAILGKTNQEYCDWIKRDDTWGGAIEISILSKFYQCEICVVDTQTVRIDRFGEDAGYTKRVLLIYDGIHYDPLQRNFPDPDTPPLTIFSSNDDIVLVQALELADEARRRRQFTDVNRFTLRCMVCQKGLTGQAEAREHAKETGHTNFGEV
Procedure, shortened: as §1

Measured: log2 ratio of Biotin-Ahx-Ub-VS probe labelling

USP9X, sequence (Q93008 whole entry, the tested form may be a part): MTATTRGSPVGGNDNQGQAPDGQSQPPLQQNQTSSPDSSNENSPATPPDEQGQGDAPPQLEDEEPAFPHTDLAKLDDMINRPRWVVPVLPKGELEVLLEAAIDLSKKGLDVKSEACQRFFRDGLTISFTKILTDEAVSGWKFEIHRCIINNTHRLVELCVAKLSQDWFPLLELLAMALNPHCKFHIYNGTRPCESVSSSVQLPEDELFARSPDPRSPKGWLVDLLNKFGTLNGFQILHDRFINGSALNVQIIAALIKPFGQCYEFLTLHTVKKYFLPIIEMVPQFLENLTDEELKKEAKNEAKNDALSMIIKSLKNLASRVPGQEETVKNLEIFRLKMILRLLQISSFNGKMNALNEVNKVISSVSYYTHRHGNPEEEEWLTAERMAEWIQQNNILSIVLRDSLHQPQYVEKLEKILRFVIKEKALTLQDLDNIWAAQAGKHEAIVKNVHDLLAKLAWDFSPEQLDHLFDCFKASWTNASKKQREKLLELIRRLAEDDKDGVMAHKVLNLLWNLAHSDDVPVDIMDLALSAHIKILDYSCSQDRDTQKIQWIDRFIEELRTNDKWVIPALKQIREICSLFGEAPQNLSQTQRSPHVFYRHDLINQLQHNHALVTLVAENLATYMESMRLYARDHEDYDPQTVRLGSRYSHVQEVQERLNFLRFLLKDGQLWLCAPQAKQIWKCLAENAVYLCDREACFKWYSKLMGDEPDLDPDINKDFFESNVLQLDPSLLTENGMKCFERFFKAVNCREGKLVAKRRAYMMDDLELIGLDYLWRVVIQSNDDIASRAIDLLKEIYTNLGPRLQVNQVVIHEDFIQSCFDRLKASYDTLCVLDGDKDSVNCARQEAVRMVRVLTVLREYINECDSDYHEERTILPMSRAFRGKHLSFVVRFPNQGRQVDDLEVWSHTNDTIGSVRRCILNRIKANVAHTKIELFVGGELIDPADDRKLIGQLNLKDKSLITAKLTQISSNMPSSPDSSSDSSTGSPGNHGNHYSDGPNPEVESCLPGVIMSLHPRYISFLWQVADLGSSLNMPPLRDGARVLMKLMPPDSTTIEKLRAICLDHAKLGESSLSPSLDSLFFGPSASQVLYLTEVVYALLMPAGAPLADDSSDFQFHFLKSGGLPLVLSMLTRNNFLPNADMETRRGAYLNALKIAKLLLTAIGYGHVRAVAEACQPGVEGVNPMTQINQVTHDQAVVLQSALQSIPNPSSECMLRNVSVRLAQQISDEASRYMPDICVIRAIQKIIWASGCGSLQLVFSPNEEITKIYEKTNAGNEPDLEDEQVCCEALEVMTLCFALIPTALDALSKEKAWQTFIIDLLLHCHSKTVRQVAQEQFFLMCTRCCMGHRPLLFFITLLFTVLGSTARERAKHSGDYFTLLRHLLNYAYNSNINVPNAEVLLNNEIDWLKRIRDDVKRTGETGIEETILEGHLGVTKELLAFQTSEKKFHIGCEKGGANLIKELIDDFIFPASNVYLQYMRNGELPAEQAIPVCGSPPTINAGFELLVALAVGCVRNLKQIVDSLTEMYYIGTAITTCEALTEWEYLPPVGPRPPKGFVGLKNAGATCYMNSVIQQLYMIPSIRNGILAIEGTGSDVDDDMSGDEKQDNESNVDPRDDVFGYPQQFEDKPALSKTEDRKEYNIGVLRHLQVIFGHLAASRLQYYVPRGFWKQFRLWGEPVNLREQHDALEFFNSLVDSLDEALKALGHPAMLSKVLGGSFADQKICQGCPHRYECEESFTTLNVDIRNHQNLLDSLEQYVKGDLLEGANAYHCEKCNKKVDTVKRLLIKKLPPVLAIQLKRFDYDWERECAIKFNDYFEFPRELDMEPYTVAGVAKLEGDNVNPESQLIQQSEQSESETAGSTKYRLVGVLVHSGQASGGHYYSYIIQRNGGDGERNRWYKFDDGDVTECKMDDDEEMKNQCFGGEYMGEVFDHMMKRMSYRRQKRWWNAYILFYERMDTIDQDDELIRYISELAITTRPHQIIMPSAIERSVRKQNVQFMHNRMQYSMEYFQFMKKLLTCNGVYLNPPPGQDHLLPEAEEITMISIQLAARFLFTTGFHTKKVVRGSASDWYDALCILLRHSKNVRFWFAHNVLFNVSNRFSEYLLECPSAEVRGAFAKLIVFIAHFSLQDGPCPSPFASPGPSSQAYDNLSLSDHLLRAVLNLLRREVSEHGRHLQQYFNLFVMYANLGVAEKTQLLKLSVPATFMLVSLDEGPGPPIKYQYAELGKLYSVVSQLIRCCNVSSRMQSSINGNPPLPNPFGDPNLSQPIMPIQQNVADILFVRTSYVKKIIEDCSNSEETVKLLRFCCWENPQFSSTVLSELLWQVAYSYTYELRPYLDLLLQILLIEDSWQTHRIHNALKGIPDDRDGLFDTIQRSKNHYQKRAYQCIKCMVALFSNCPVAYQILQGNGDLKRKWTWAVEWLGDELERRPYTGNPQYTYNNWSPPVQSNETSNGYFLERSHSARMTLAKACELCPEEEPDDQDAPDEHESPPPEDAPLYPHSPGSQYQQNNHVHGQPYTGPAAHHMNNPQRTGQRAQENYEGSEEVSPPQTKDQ
UniProt O00487, sequence (O00487 whole entry): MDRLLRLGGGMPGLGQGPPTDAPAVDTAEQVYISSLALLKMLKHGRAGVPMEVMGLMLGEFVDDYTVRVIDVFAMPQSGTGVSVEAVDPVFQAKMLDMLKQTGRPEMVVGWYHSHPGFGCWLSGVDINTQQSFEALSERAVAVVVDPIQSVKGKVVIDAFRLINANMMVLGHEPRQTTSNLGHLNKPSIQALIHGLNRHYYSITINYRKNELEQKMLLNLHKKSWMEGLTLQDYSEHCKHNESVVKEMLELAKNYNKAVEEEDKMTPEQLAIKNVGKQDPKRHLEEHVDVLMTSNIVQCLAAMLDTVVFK
UniProt P51784, sequence (P51784 whole entry): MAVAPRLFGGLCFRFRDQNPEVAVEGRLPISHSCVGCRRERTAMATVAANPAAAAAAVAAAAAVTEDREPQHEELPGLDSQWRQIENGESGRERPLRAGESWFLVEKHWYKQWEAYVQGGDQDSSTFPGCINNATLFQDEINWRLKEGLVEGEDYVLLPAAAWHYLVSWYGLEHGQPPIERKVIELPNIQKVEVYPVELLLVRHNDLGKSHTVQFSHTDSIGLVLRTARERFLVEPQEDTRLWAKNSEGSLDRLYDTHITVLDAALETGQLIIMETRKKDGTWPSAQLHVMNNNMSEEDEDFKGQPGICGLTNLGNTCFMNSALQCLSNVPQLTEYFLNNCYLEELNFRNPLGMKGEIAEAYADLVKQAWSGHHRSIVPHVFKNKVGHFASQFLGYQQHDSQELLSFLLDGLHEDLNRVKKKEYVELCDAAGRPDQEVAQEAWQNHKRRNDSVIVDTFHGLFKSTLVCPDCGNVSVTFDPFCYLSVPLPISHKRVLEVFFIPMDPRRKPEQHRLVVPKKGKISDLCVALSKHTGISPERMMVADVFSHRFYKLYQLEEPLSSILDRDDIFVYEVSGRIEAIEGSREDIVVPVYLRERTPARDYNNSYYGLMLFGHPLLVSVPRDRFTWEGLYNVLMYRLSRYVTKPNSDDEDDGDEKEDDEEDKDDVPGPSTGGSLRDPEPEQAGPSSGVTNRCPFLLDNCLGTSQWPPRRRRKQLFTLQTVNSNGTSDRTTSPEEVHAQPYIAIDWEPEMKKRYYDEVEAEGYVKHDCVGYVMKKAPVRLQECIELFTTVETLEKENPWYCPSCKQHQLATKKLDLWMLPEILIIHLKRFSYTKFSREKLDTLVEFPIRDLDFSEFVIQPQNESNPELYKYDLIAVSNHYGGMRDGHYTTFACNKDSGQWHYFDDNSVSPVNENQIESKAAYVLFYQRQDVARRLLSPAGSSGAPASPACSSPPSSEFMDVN

O=C(CCl)Nc1cccc(C(=O)N2CCSCC2)c1
inactive: [1] -0.091 | [2] 0.0356 | [3] -0.587 | [4] -0.172 | [5] -0.17 | [6] -0.399 | [7] 0.0593 | [8] -0.309 | [9] -0.58
